G9a inh = qHTS Assay for Inhibitors of Histone Lysine Methyltransferase G9a. Histone-lysine N-methyltransferase EHMT2 (Homo sapiens), Q96KQ7. G9a H3K9 monomethylation, AlphaScreen, 2 h. Potency, µM (titrated, usually from 102 µM), usual class: inhibitors. hit rate 8.8% among 350,000; also: nearly all actives have a fitted effect of over 75% in size
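Compounds were preincubated with 20 nM G9a for 15 min, after which biotinylated H3K9 peptide (500 nM) and SAM (20 uM) started a 2 h room-temperature reaction. Monomethylated product was quantified by antibody-based AlphaScreen chemiluminescence.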
JMJD2A Tudor = qHTS Assay for Inhibitors of JMJD2A-Tudor Domain. Lysine-specific demethylase 4A (Homo sapiens), O75164. AlphaScreen JMJD2A-Tudor / H3K4me3 peptide binding. Potency, µM (highest dose often 114 µM), most hits filed as inhibitors. hit rate 4.4% among 390,000; also: nearly all actives have a fitted effect of over 50% in size
BAZ2B inh = qHTS Assay for Inhibitors of BAZ2B | Bromodomain adjacent to zinc finger domain protein 2B (Homo sapiens), Q9UIF8 | AlphaScreen BAZ2B-H3K14Ac peptide displacement | Potency, µM (titrated, usually from 114 µM), most hits filed as inhibitors | hit rate 4.4% among 360,000; also: nearly all actives have a fitted effect of over 60% in size
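Compounds, titrated to a top concentration of 110 uM, were incubated 30 min at room temperature with preformed BAZ2B/acetyl-K14 H3 peptide complex (50 nM each). Proximity signal was measured by AlphaScreen after 20 min with beads.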
Sfp PPTase inh = qHTS Assay for Inhibitors of Bacillus subtilis Sfp phosphopantetheinyl transferase (PPTase); hit rate 3.5% among 310,000; Biochemical Sfp PPTase activity, qHTS; AID 1490, 2009; 4'-phosphopantetheinyl transferase ffp (Bacillus subtilis), Q9F4F7; Potency, µM, actives largely listed as inhibitors;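 also: the enzyme is Sfp with the accession as filed and its product quenches rhodamine fluorescence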
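After 15 min at room temperature with compound, 15 nM Sfp received 5 uM rhodamine-CoA plus 12.5 uM BHQ-2-ybbR (50 mM Hepes pH 7.6, 10 mM MgCl2). Rate came from the fluorescence difference over 30 min, ex 525/em 598 nm.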
HP1b binding inh = HTS for Inhibitors of HP1-beta Chromodomain Interactions with Methylated Histone Tails; Chromobox protein homolog 1 (Homo sapiens), P83916; AlphaScreen HP1-beta / biotin-H3K9me3 peptide binding; Potency, µM (series often up to 114 µM), actives largely listed as inhibitors; hit rate 0.56% among 390,000; also: nearly all actives have a fitted effect of over 70% in size
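AlphaScreen: HP1-beta (50 nM) preformed 30 min with biotin-H3(1-18)K9me3 peptide (50 nM) in PBS pH 7.4, 0.01% Tween-20. Compound added for 30 min at RT, then streptavidin donor/nickel chelate acceptor beads (10 ug/mL) for 30 min.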
Large screens that a line does not name were inactive. Most compounds without a hit are left out; they make up all but 12% or so of the library. Calls follow the shape of the dose curve; as a rule, active = well fitted curve in the direction sought with a large enough effect; inconclusive = small, poorly fitted or top-dose-only effect, or another doubt; inactive = no such curve, though single readings can be large; an effect the other way counts as inactive or inconclusive.

CC(=N/O)/C(C)=N\NC(=O)c1ccccn1	Sfp PPTase inh inconclusive (no result: BAZ2B inh)
C/C(CC(=O)Nc1ccc(F)cc1)=N\NC(=O)c1ccccn1	Sfp PPTase inh inconclusive
CCCS(=O)(=O)N1CCN(Cc2ccccc2OCC)CC1	G9a inh inconclusive, JMJD2A Tudor 2.8µM, BAZ2B inh inconclusive, HP1b binding inh inconclusive
CCCCCCCC1=CC2=C(Cl)C(=O)C(C)(OC(C)=O)C(=O)C2=CN1C (stereo not drawn)	none (no result: G9a inh, JMJD2A Tudor, BAZ2B inh, HP1b binding inh)
O=S(=O)(c1ccc(NCCOCCO)nc1)N1CCCCC1	none (no result: Sfp PPTase inh)
CN(C)CCCN(C(=O)c1ccc(C(=O)c2ccccc2)cc1)c1nc2ccc(F)cc2s1	G9a inh inconclusive, BAZ2B inh inconclusive
CC1CCN(Cc2c(C#N)c3ccccc3n2C)CC1	G9a inh 25.1µM
COc1ccc(NS(=O)(=O)c2cc(NC(=O)C3CCCO3)ccc2N2CCCC2)cc1 (stereo not drawn)	G9a inh 25µM
Cc1ccc(-c2c(C(=O)N/N=C/C3CCCCC3)nnn2-c2nonc2N)cc1	BAZ2B inh 79µM
CN(C)c1oc(-c2ccc(Cl)cc2)nc1S(=O)(=O)c1ccccc1	JMJD2A Tudor 79µM, BAZ2B inh inconclusive, HP1b binding inh inconclusive
O=[N+]([O-])c1ccccc1/C=C/C=N/n1c(-c2ccc(Cl)cc2)n[nH]c1=S	G9a inh 6.31µM, JMJD2A Tudor inconclusive, BAZ2B inh inconclusive
COc1cc(O)c(C(CCN2CCN(c3ccccc3)CC2)c2cc(OC)c(OC)c(OC)c2)c(OC)c1 (stereo not drawn)	JMJD2A Tudor 40µM, BAZ2B inh inconclusive, HP1b binding inh inconclusive
COc1cc(CNCCN2CCOCC2)ccc1OCc1ccccc1Cl	none (no result: G9a inh)
CC(=O)c1ccc(N2CCN(C(=O)CCS(=O)(=O)c3ccc4c(c3)oc(=O)n4C)CC2)cc1	none (no result: Sfp PPTase inh)
CCOC(=O)c1cc(S(=O)(=O)N2CCN(c3cc(C)ccc3C)CC2)[nH]n1	G9a inh 3.98µM, BAZ2B inh 50.1µM (no result: Sfp PPTase inh)
CC(c1n[nH]c(=S)n1-c1ccc(F)cc1)N1CCCCC1 (stereo not drawn)	G9a inh 35µM, JMJD2A Tudor inconclusive
CCN(CC)CCC(O)(c1ccccc1)C1CCCCC1 (stereo not drawn)	none
Cc1ccsc1/C=C/C1=Cc2c(sc(NC(=O)CSc3n[nH]c(N)n3)c2C#N)C(C)(C)C1	G9a inh 35.5µM, JMJD2A Tudor inconclusive, BAZ2B inh inconclusive, Sfp PPTase inh 39.8µM
CN1CCN(S(=O)(=O)c2ccc(=O)[nH]c2)CC1	none
CCCOc1ccc2nc(C)c(CCC)c(SC(=N)N)c2c1	G9a inh 40µM, JMJD2A Tudor inconclusive, BAZ2B inh inconclusive, Sfp PPTase inh inconclusive
Cc1ccccc1-n1c(=O)cc(N2CCN(Cc3ccccc3)CC2)[nH]c1=O	G9a inh 56µM, Sfp PPTase inh inconclusive
Cc1cc(C(=O)O)ccc1-n1c(C)cc(/C=C(/C#N)C(=O)Nc2ccccc2)c1C	BAZ2B inh inconclusive (no result: G9a inh)
COc1ccc(CN(C)Cc2c(O)ccc3ccccc23)cc1	G9a inh 18µM
CN(Cc1ccccc1)C(=O)c1[nH]cnc1C(=O)Nc1nccs1	JMJD2A Tudor 56.2µM, BAZ2B inh 25.1µM (no result: Sfp PPTase inh)
Cc1cc(-c2ccc(N3C(=O)CCC3=O)c(C)c2)ccc1N1C(=O)CCC1=O	none
N#C/C(=N\Nc1ccc(S(=O)(=O)N2CCCCCC2)cc1)C(N)=S	G9a inh 2µM, JMJD2A Tudor inconclusive, Sfp PPTase inh inconclusive, HP1b binding inh inconclusive
CCOC(=O)C1=C(COC(=O)CCOc2ccccc2C)NC(=O)NC1C (stereo not drawn)	none (no result: Sfp PPTase inh)
Cc1occc1C(=O)Nc1ccccc1C#N	none (no result: G9a inh)
CCOc1ccc(N2CC(C(=O)Nc3ccc(S(=O)(=O)N4CCCCC4)cc3)CC2=O)cc1 (stereo not drawn)	G9a inh 40µM (no result: Sfp PPTase inh)
O=C(O)CN1CCN(c2ncc(C(F)(F)F)cc2Cl)CC1	G9a inh 50µM
COC(=O)c1cn(NC(=O)Cn2nc([N+](=O)[O-])c(Br)c2C)c(=O)c2ccccc12	none
O=C(O)/C=C/C(=O)Nc1ccc(OC(F)(F)Cl)cc1	G9a inh 44.7µM
O=S(=O)(NCCCN1CCOCC1)c1ccc2c(c1)OCCO2	none
Cc1cc(C)c2nc(-c3ccccn3)cc(C(=O)Nc3ccc(S(=O)(=O)Nc4onc(C)c4C)cc3)c2c1	G9a inh 12.6µM, JMJD2A Tudor 56.2µM, BAZ2B inh 35.5µM, Sfp PPTase inh 35.5µM, HP1b binding inh 50.1µM
CC1=CC(=O)[C@@H](OC(=O)Nc2ccc(C)cc2)[C@@H](c2ccccc2Br)N1C	none (no result: G9a inh, BAZ2B inh, Sfp PPTase inh)
O=C(c1ccccc1)N1CCc2ccccc21	none
CCc1ccc(OCc2nnc(SCCN3CCOCC3)n2CC)cc1	G9a inh 7.1µM, JMJD2A Tudor 3.2µM, HP1b binding inh inconclusive (no result: BAZ2B inh)
CCC(=O)OC1(C(=O)CCl)[C@@H](C)C[C@H]2[C@@H]3CCC4=CC(=O)C=C[C@]4(C)[C@@]3(F)[C@@H](O)C[C@@]21C (stereo partly drawn)	none (no result: Sfp PPTase inh)
CC1C/C(=N\NC(=O)c2ccc([N+](=O)[O-])cc2)CC(C)(C)C1 (stereo not drawn)	Sfp PPTase inh 79µM
Cc1ccccc1OCc1n[nH]c(=S)n1-c1ccccc1	G9a inh 10µM
S=c1[nH]nc(-c2ccco2)n1/N=C/c1ccc(Cl)cc1	G9a inh 1.3µM, JMJD2A Tudor 40µM, BAZ2B inh inconclusive, HP1b binding inh inconclusive
Cc1cc(C)cc(NC(=S)/C(=C(\[O-])c2ccc(Cl)cc2Cl)[n+]2ccccc2)c1	G9a inh inconclusive, BAZ2B inh inconclusive
CCOC(=O)C(=N/O)/C(C)=N/NC(=O)C(=O)Nc1cc(Cl)ccc1Cl	JMJD2A Tudor inconclusive, BAZ2B inh 17.8µM

Assay outcomes from PubChem.
